# Measurements from the supplement of paper PMC4466140.
# B1: unnamed (peptide)
# chain: ALKQKKIPPPFKPHL
# B2: unnamed (peptide)
# chain: RRRDFGAPANKRPRR
# How the values were obtained:
# Assay in all cases: SPOT peptide array binding signal intensity (averaged, normalized) (arbitrary units (background-subtracted, floor 0; scale differs between SH3 domains)); higher = stronger binding of the SH3 domain to the peptide
# AgAbp1 = target: AgAbp1
# Experimental: (§1)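 GST-tagged SH3 domains from S. cerevisiae (Sc), A. gossypii (Ag), C. albicans (Ca) and S. pombe (Sp) were incubated at 10 ug/ml overnight at 4 C on cellulose SPOT membranes carrying 292 synthetic 15-mer peptides mined from the S. cerevisiae proteome (cysteines replaced by serines). Binding was detected with anti-GST antibody, HRP secondary and chemiluminescence, quantified with Genespotter, and reported as normalized spot intensities averaged over biological replicates.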
# AgBbc1 = target: AgBbc1
# Experimental: as §1
# AgBem1-D1 = target: AgBem1-D1
# Experimental: as §1
# AgBzz1-D1 = target: AgBzz1-D1
# Experimental: as §1
# AgBzz1-D2 = target: AgBzz1-D2
# Experimental: as §1
# AgCyk3 = target: AgCyk3
# Experimental: as §1
# AgFus1 = target: AgFus1
# Experimental: as §1
# AgHof1 = target: AgHof1
# Experimental: as §1
# AgHse1 = target: AgHse1
# Experimental: as §1
# AgLsb1 = target: AgLsb1
# Experimental: as §1
# AgLsb4 = target: AgLsb4
# Experimental: as §1
# AgMyo5 = target: AgMyo5
# Experimental: as §1
# AgNbp2 = target: AgNbp2
# Experimental: as §1
# AgRvs167 = target: AgRvs167
# Experimental: as §1
# AgSho1 = target: AgSho1
# Experimental: as §1
# AgSla1-D1-D2 = target: AgSla1-D1-D2
# Experimental: as §1
# AgSla1-D3 = target: AgSla1-D3
# Experimental: as §1
# CaAbp1-D1 = target: CaAbp1-D1
# Experimental: as §1
# CaAbp1-D2 = target: CaAbp1-D2
# Experimental: as §1
# CaBbc1 = target: CaBbc1
# Experimental: as §1
# CaBem1-D1 = target: CaBem1-D1
# Experimental: as §1
# CaBzz1-D1 = target: CaBzz1-D1
# Experimental: as §1
# CaBzz1-D2 = target: CaBzz1-D2
# Experimental: as §1
# CaCyk3 = target: CaCyk3
# Experimental: as §1
# CaFus1 = target: CaFus1
# Experimental: as §1
# CaHof1 = target: CaHof1
# Experimental: as §1
# CaHse1 = target: CaHse1
# Experimental: as §1
# CaLsb1 = target: CaLsb1
# Experimental: as §1
# CaLsb4 = target: CaLsb4
# Experimental: as §1
# CaMyo5 = target: CaMyo5
# Experimental: as §1
# CaNbp2 = target: CaNbp2
# Experimental: as §1
# CaRvs167 = target: CaRvs167
# Experimental: as §1
# CaRvs167-3 = target: CaRvs167-3
# Experimental: as §1
# CaSho1 = target: CaSho1
# Experimental: as §1
# CaSla1-D1-D2 = target: CaSla1-D1-D2
# Experimental: as §1
# CaSla1-D3 = target: CaSla1-D3
# Experimental: as §1
# ScAbp1 = target: ScAbp1
# Experimental: as §1
# ScBbc1 = target: ScBbc1
# Experimental: as §1
# ScBem1-D1 = target: ScBem1-D1
# Experimental: as §1
# ScBzz1-D1 = target: ScBzz1-D1
# Experimental: as §1
# ScBzz1-D2 = target: ScBzz1-D2
# Experimental: as §1
# ScCyk3 = target: ScCyk3
# Experimental: as §1
# ScFus1 = target: ScFus1
# Experimental: as §1
# ScHof1 = target: ScHof1
# Experimental: as §1
# ScHse1 = target: ScHse1
# Experimental: as §1
# ScLsb1 = target: ScLsb1
# Experimental: as §1
# ScLsb2 = target: ScLsb2
# Experimental: as §1
# ScLsb3 = target: ScLsb3
# Experimental: as §1
# ScLsb4 = target: ScLsb4
# Experimental: as §1
# ScMyo3 = target: ScMyo3
# Experimental: as §1
# ScMyo5 = target: ScMyo5
# Experimental: as §1
# ScNbp2 = target: ScNbp2
# Experimental: as §1
# ScPex13 = target: ScPex13
# Experimental: as §1
# ScRvs167 = target: ScRvs167
# Experimental: as §1
# ScSho1 = target: ScSho1
# Experimental: as §1
# ScSla1-D1-D2 = target: ScSla1-D1-D2
# Experimental: as §1
# ScSla1-D3 = target: ScSla1-D3
# Experimental: as §1
# SpAbp1-D1 = target: SpAbp1-D1
# Experimental: as §1
# SpBbc1 = target: SpBbc1
# Experimental: as §1
# SpBzz1-D1 = target: SpBzz1-D1
# Experimental: as §1
# SpBzz1-D2 = target: SpBzz1-D2
# Experimental: as §1
# SpCyk3 = target: SpCyk3
# Experimental: as §1
# SpHof1 = target: SpHof1
# Experimental: as §1
# SpHof1-2 = target: SpHof1-2
# Experimental: as §1
# SpHof1-3 = target: SpHof1-3
# Experimental: as §1
# SpHse1 = target: SpHse1
# Experimental: as §1
# SpLsb1 = target: SpLsb1
# Experimental: as §1
# SpLsb4 = target: SpLsb4
# Experimental: as §1
# SpMyo1 = target: SpMyo1
# Experimental: as §1
# SpNbp2 = target: SpNbp2
# Experimental: as §1
# SpPex13 = target: SpPex13
# Experimental: as §1
# SpRvs167 = target: SpRvs167
# Experimental: as §1
# SpSla1-D1-D2 = target: SpSla1-D1-D2
# Experimental: as §1
# SpSla1-D3 = target: SpSla1-D3
# Experimental: as §1
binder,measurement,setting,value
B1,SPOT peptide array binding signal intensity,AgAbp1,43.5
same,SPOT peptide array binding signal intensity,AgBbc1,≤ 0
same,SPOT peptide array binding signal intensity,AgBem1-D1,4
same,SPOT peptide array binding signal intensity,AgBzz1-D1,43
same,SPOT peptide array binding signal intensity,AgBzz1-D2,22
same,SPOT peptide array binding signal intensity,AgCyk3,≤ 0
same,SPOT peptide array binding signal intensity,AgFus1,≤ 0
same,SPOT peptide array binding signal intensity,AgHof1,7.5
same,SPOT peptide array binding signal intensity,AgHse1,≤ 0
same,SPOT peptide array binding signal intensity,AgLsb1,≤ 0
same,SPOT peptide array binding signal intensity,AgLsb4,≤ 0
same,SPOT peptide array binding signal intensity,AgMyo5,≤ 0
same,SPOT peptide array binding signal intensity,AgNbp2,≤ 0
same,SPOT peptide array binding signal intensity,AgRvs167,≤ 0
same,SPOT peptide array binding signal intensity,AgSho1,≤ 0
same,SPOT peptide array binding signal intensity,AgSla1-D1-D2,≤ 0
same,SPOT peptide array binding signal intensity,AgSla1-D3,2.5
same,SPOT peptide array binding signal intensity,CaAbp1-D1,938
same,SPOT peptide array binding signal intensity,CaAbp1-D2,984
same,SPOT peptide array binding signal intensity,CaBbc1,≤ 0
same,SPOT peptide array binding signal intensity,CaBem1-D1,2
same,SPOT peptide array binding signal intensity,CaBzz1-D1,589
same,SPOT peptide array binding signal intensity,CaBzz1-D2,205
same,SPOT peptide array binding signal intensity,CaCyk3,≤ 0
same,SPOT peptide array binding signal intensity,CaFus1,19.5
same,SPOT peptide array binding signal intensity,CaHof1,0.5
same,SPOT peptide array binding signal intensity,CaHse1,0.5
same,SPOT peptide array binding signal intensity,CaLsb1,≤ 0
same,SPOT peptide array binding signal intensity,CaLsb4,≤ 0
same,SPOT peptide array binding signal intensity,CaMyo5,0.5
B2,SPOT peptide array binding signal intensity,AgAbp1,45
same,SPOT peptide array binding signal intensity,AgBbc1,223
same,SPOT peptide array binding signal intensity,AgBem1-D1,179
same,SPOT peptide array binding signal intensity,AgBzz1-D1,60
same,SPOT peptide array binding signal intensity,AgBzz1-D2,18
same,SPOT peptide array binding signal intensity,AgCyk3,5
same,SPOT peptide array binding signal intensity,AgFus1,374
same,SPOT peptide array binding signal intensity,AgHof1,57.5
same,SPOT peptide array binding signal intensity,AgHse1,156
same,SPOT peptide array binding signal intensity,AgLsb1,0.75
same,SPOT peptide array binding signal intensity,AgLsb4,56.5
same,SPOT peptide array binding signal intensity,AgMyo5,0.5
same,SPOT peptide array binding signal intensity,AgNbp2,39
same,SPOT peptide array binding signal intensity,AgRvs167,6
same,SPOT peptide array binding signal intensity,AgSho1,10
same,SPOT peptide array binding signal intensity,AgSla1-D1-D2,27.5
same,SPOT peptide array binding signal intensity,AgSla1-D3,4.75
same,SPOT peptide array binding signal intensity,CaAbp1-D1,106
same,SPOT peptide array binding signal intensity,CaAbp1-D2,126
same,SPOT peptide array binding signal intensity,CaBbc1,546
same,SPOT peptide array binding signal intensity,CaBem1-D1,52.5
same,SPOT peptide array binding signal intensity,CaBzz1-D1,116
same,SPOT peptide array binding signal intensity,CaBzz1-D2,124
same,SPOT peptide array binding signal intensity,CaCyk3,17
same,SPOT peptide array binding signal intensity,CaFus1,241
same,SPOT peptide array binding signal intensity,CaHof1,0.5
same,SPOT peptide array binding signal intensity,CaHse1,2.25
same,SPOT peptide array binding signal intensity,CaLsb1,≤ 0
same,SPOT peptide array binding signal intensity,CaLsb4,67.5
same,SPOT peptide array binding signal intensity,CaMyo5,2.25
same,SPOT peptide array binding signal intensity,CaNbp2,138
same,SPOT peptide array binding signal intensity,CaRvs167,16
same,SPOT peptide array binding signal intensity,CaRvs167-3,4.5
same,SPOT peptide array binding signal intensity,CaSho1,116
same,SPOT peptide array binding signal intensity,CaSla1-D1-D2,66
same,SPOT peptide array binding signal intensity,CaSla1-D3,4.75
same,SPOT peptide array binding signal intensity,ScAbp1,79
same,SPOT peptide array binding signal intensity,ScBbc1,65
same,SPOT peptide array binding signal intensity,ScBem1-D1,94
same,SPOT peptide array binding signal intensity,ScBzz1-D1,32
same,SPOT peptide array binding signal intensity,ScBzz1-D2,29
same,SPOT peptide array binding signal intensity,ScCyk3,100
same,SPOT peptide array binding signal intensity,ScFus1,163
same,SPOT peptide array binding signal intensity,ScHof1,2
same,SPOT peptide array binding signal intensity,ScHse1,584
same,SPOT peptide array binding signal intensity,ScLsb1,4.5
same,SPOT peptide array binding signal intensity,ScLsb2,1.5
same,SPOT peptide array binding signal intensity,ScLsb3,810
same,SPOT peptide array binding signal intensity,ScLsb4,15.5
same,SPOT peptide array binding signal intensity,ScMyo3,9
same,SPOT peptide array binding signal intensity,ScMyo5,11
same,SPOT peptide array binding signal intensity,ScNbp2,76.5
same,SPOT peptide array binding signal intensity,ScPex13,8.25
same,SPOT peptide array binding signal intensity,ScRvs167,31.8
same,SPOT peptide array binding signal intensity,ScSho1,688
same,SPOT peptide array binding signal intensity,ScSla1-D1-D2,611
same,SPOT peptide array binding signal intensity,ScSla1-D3,25
same,SPOT peptide array binding signal intensity,SpAbp1-D1,30.5
same,SPOT peptide array binding signal intensity,SpBbc1,18
same,SPOT peptide array binding signal intensity,SpBzz1-D1,225
same,SPOT peptide array binding signal intensity,SpBzz1-D2,≤ 0
same,SPOT peptide array binding signal intensity,SpCyk3,4
same,SPOT peptide array binding signal intensity,SpHof1,367
same,SPOT peptide array binding signal intensity,SpHof1-2,21.5
same,SPOT peptide array binding signal intensity,SpHof1-3,342
same,SPOT peptide array binding signal intensity,SpHse1,108
same,SPOT peptide array binding signal intensity,SpLsb1,1.5
same,SPOT peptide array binding signal intensity,SpLsb4,406
same,SPOT peptide array binding signal intensity,SpMyo1,19
same,SPOT peptide array binding signal intensity,SpNbp2,42
same,SPOT peptide array binding signal intensity,SpPex13,15
same,SPOT peptide array binding signal intensity,SpRvs167,12.2
same,SPOT peptide array binding signal intensity,SpSla1-D1-D2,≤ 0
same,SPOT peptide array binding signal intensity,SpSla1-D3,8
